Test results published in PMC12136788.
Changes are numbered by the printed parent chain. In all, about 24,000 sequences were measured (“enrichment r”: median about 0.99, highest 2% from about 3.7 on). Shown is part of a subset that was picked to be rich in the highest values.

T1: UNK ZnF1-3 (human, UniProt Q9C0B0 31-174)
T1 sequence: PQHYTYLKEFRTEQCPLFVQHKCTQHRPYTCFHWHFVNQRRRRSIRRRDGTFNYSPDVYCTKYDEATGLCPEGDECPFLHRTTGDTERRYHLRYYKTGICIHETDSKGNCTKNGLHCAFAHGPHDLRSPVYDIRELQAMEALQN

B1: chr3:38349274:38349275:-_ENSMUSG00000044864_ENSMUST00000156038|mus_mus|FALSE|FALSE (ssRNA)
RNA: GGGAGUUCUACAGUCCGACGAUCAAAUGACCAAGUACAGCAAGCAGGCUGGCUACAGCACCCUGGUCAGCCUGGUCCUCGCCAGAAGCUGUUUUUGUUCUACUUUAAAUCAGUUAAUAAUAAAAACAAAACAAAAGGGAAAAACAACAGAGGAUUGAGCAUCA
B2: chr18:64617603:64617604:-_ENSMUSG00000024588_ENSMUST00000025484|mus_mus|FALSE|FALSE (ssRNA)
RNA: GGGAGUUCUACAGUCCGACGAUCGCGGGAGGCACACUGGAAGCCAGUUUGGCCUACAUAGGGCAAGCGAGAAAUAAGAUAAAAUAAGAUAAAACACAGGCAAGAGAGAAAUCACAGUUUGUGCCCAGACAAACGUGGCUUCUGCAACAGAGGAUUGAGCAUCA
B3: chr15:100311029:100311030:-_ENSMUSG00000044636_ENSMUST00000061457|mus_mus|FALSE|FALSE (ssRNA)
RNA: GGGAGUUCUACAGUCCGACGAUCGCCUGGUCUACAUAGCAAGUCCCAGGCCAGCCAGGGCUGUUUAGCAACACACUGCCUAAAAAAAAAAAAAGAAAAAAGAAAAGAAAAGAAAAGAAAAGAAAAGAAAAGAAAAGAAAAGAACAACAGAGGAUUGAGCAUCA
B4: chr7:23239867:23239868:+_ENSG00000136243_ENST00000258742|hu_hu|FALSE|FALSE (ssRNA)
RNA: GGGAGUUCUACAGUCCGACGAUCCCCAAAACCAGCAGGGCUUCCAGAAGAGGCAGCAGCAAAUCCAGAGUUUGUUUUAAAACUAAAGUUCUGAGCAUUAUCACUGCUGCUGUUAUUGACUGGAAAGCCUGGCGACAUAAAUGUCAACAGAGGAUUGAGCAUCA
B5: chr12:86311719:86311720:-_ENSMUSG00000042350_ENSMUST00000043169|mus_hu|FALSE|FALSE (ssRNA)
RNA: GGGAGUUCUACAGUCCGACGAUCGACUGCCAAAGGACGCCCCAGGAUCCCGAGCCGGGGGUUGCAGCGCGACGAAGUUCCACCUCCGCUGUCCUGGGAAGGGGCGGCAGCACUCAGCAGAAGACGGGCUCCCCACUCUCCCACCAACAGAGGAUUGAGCAUCA
B6: chr15:100311029:100311030:-_ENSMUSG00000044636_ENSMUST00000061457|mus_mus|motif|central (ssRNA)
RNA: B3 RNA with U80G, A81G
B7: chr4:155540527:155540528:-_ENSMUSG00000041936_ENSMUST00000154494|mus_hu|FALSE|FALSE (ssRNA)
RNA: GGGAGUUCUACAGUCCGACGAUCGCCUGGACGGAAGGGAGGCCGGGCCAGCAGUCCCUCCGGCCAACACUCAGGCAAGAAAAUCAUAUCAAAAAGCAACAAGUUUACAAAAAUAGAAAAUAAUUACAGCGGGCGCGGGGCUCUCAACAGAGGAUUGAGCAUCA
B8: chr2:104430758:104430759:+_ENSMUSG00000027176_ENSMUST00000028599|mus_mus|motif|central (ssRNA)
RNA: GGGAGUUCUACAGUCCGACGAUCGGGACUACAACGUACGCACCAGCCGGCAAAGGGAAGCUAGAAAAGGAAAAUUAAACGGAAGGCAAACCCCACCAAAACCAGGAACACUACCCCUGUCCCUCAGAGCCAAAGCCGCCGCCACAACAGAGGAUUGAGCAUCA
B9: chr2:181041410:181041411:-_ENSMUSG00000027581_ENSMUST00000103045|mus_hu|FALSE|FALSE (ssRNA)
RNA: GGGAGUUCUACAGUCCGACGAUCAGCAUGAAGCUGGGGGCGGGGGUGGGGGAGGAGGAACAAAAGUUGCAUCUAGACAGAGGUGAACGAAACAAAACCAAAACCCGAACGUGUUCUGUCGCAGGAUGGGCGCCGCCCGUCCCGCAACAGAGGAUUGAGCAUCA
B10: 91351710_91351830_385_5pUTR_ENSMUSG00000055013_ENSMUST00000027521|mouse|control|control (ssRNA)
RNA: GGGAGUUCUACAGUCCGACGAUCAAGAAAAAGAAAAAGAAAAAGAAAAGAACGCUGAGGAUGAAGCAGUAGAGGGGCUCAGUUCAUAGCAGGGACCAGCGUCCCGGGUCAGCGGGCCGUCCGGGAAGACCGCGGCGCCAUGGACAACAGAGGAUUGAGCAUCA
B11: chr9:108469239:108469240:-_ENSMUSG00000070283_ENSMUST00000074208|mus_hu|FALSE|FALSE (ssRNA)
RNA: GGGAGUUCUACAGUCCGACGAUCGGGAAGCUCAACGGGCGGACAGCGCAGCGAGGGUCGCGCUCGGUACAAGCUACGUAGCGCGAGAGCGGUGGCCAUGGCUGACCAACGCGCGGCGAAGUCGUCACCGGCGCCGUUAGUCCCCAACAGAGGAUUGAGCAUCA
B12: chr4:140556289:140556290:+_ENSMUSG00000036622_ENSMUST00000037055|mus_mus|mus_mus_mus_hu_False|8_78 (ssRNA)
RNA: GGGAGUUCUACAGUCCGACGAUCGAUGGAGCUCACCAGGCCCCCUUUUGCCGUGCAGAACCCUGUCCGGGUCACCACUGCCAGGACGUGCGGUCCCACAUAGGCCCGGGCCUGCAAGAUGAGGGUCCCACAGAAGAGUGUGUGCAACAGAGGAUUGAGCAUCA
B13: chr14:57575763:57575764:+_ENSMUSG00000021945_ENSMUST00000022511|mus_hu|FALSE|FALSE (ssRNA)
RNA: GGGAGUUCUACAGUCCGACGAUCCACUGUUUUCAGGCCAAAAUACUUAGUGUUAAAGUAGAACAGUGUAUUCAGAAGAGCUACUGGAGAGUGUGAUCCUAGUUGUUUUAUCCUCCAGAGAUAGUCUUCUUCAACUCGAGAGAACAACAGAGGAUUGAGCAUCA
B14: chr1:183495733:183495734:+_ENSG00000116698_ENST00000515829|hu_hu|FALSE|FALSE (ssRNA)
RNA: GGGAGUUCUACAGUCCGACGAUCGGAAGACUUCACACGGCAUGGUAAAUCUACAUUAAAUACUGUACACAGUUCUUGUAAUAACUGAGUAUAGAAGCCACUAGCUGCCUCUAGGAACAGAGAAAGGUUUGCCUGAACUUCACUCAACAGAGGAUUGAGCAUCA

Target: T1, UNK ZnF1-3
Assay: nsRBNS (natural sequence RNA bind-n-seq); RBNS binding buffer (assumed for nsRBNS): 25 mM Tris pH 7.5, 150 mM KCl, 3 mM MgCl2, 0.01% Triton X-100, 500 ug/ml BSA, 20 U/ml SUPERase-In, 4 C; UNK is unkempt and MSI1 is Musashi-1; names of the RNAs are library labels; protein concentration not given here; high values mean tight binding

Binder | binding signal [enrichment R]
B1 | 0.882
B2 | 3.43
B3 | 4.34
B4 | 0.668
B5 | 1.33
B6 | 4.43
B7 | 4.13
B8 | 2.17
B9 | 3.3
B10 | 4.11
B11 | 0.446
B12 | 1.02
B13 | 1.1
B14 | 1.13
